Six1-Eya2 blk – inhibitors of human Six1/Eya2 interaction. Q15475+O00167. AlphaScreen GST-Six1/His-Eya2 binding, biochemical; stronger effect = lower value. activity change, % (no concentration beside the values). actives 0.56% (n = 360,000). AID 651725; note: % is set by controls: 0 for no effect and ±100 for the full control effect
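Compounds are tested against tagged Six1 and Eya2 proteins bridged by glutathione donor and nickel acceptor beads; after a one-hour incubation at 37 °C without light, AlphaScreen emission is recorded.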
Chronic BCR inh – chronic active BCR signaling inhibition | ABC-DLBCL IkBa-CBG/CBR reporter, luminescence ratio, 4 h | actives 0.05% (n = 340,000) | Potency, µM (highest dose often 46.1 µM), for the others: top-dose activity change, negative = inhibition, usual class: inhibitors | AID 493014; active = well fitted inhibition curve with a large enough effect in the signal ratio, with a control signal flat, not every such curve was filed as active; inconclusive = small, poorly fitted or top-dose-only effect, or effect the other way, or a change in a side signal; the % refers to the signal ratio;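 note: potency is the fitted concentration of half-maximal effect; plate controls were basal doxycycline-induced cells for no effect and cells given 10 µM MG132 for full effect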
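Doxycycline induced both beetle luciferases in TMD8 lymphoma cells; IKK-driven degradation limits the IkappaBalpha-fused green signal, while red luminescence normalises for cell number and nonspecific effects. Compounds tested up to 46 uM, 4 hrs.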
TSHR antag – human thyrotropin receptor antagonism; P16473; TSHR-expressing cells, TSH-stimulated cAMP HTRF, 2 h; stronger effect = lower value; activity change, negative = inhibition, % at 11.5 µM; actives 0.2% (n = 330,000);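 active = activity change below a set negative limit, meaning inhibition stronger than a set level, cut at about -70% in these data; inconclusive = activity change between two set negative limits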; note: % is set by controls: 0 for no effect and ±100 for the full control effect
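TSHR-expressing cells, 200/well, pre-treated with compound, then stimulated with EC80 TSH (4nM final) for 2 hours at 37 deg C. cAMP measured by competitive HTRF: anti-cAMP cryptate antibody in lysis buffer plus cAMP-d2, read after 30 minutes at room temperature.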
CtBP-E1A blk – blocks the CtBP interaction with E1A. AlphaScreen GST-E1A/His-CtBP binding, 1536-well; stronger effect = lower value. actives 0.49% (n = 340,000). activity change, % (test concentration not listed); note: % is set by controls: 0 for no effect and ±100 for the full control effect
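Steps: dispense buffer (Tris pH 8.0, NaCl 300 mM, TCEP 1 mM, BSA, Tween 20); add 5X protein mix (GST-E1A, His-CtBP, 125 nM each); pin 23 nL compound; 2 h at 37 °C, dark; add 5X beads (50 ug/mL); 1 h; read.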
ASM inhibitor – blocks human secretory acid sphingomyelinase; AID 504937; P17405; actives 0.006% (n = 340,000); Potency, µM (titrated, usually from 57.5 µM), for inactives: at the highest dose activity change, negative = inhibition, usual class: inhibitors; placental ASM, HMU-PC fluorogenic substrate, 60 min; active = well fitted inhibition curve with a large enough effect; inconclusive = small, poorly fitted or top-dose-only effect; inactive = no such curve, though single readings can be large or run the other way; note: potency is the fitted concentration of half-maximal effect
Target sequence (P17405 47-631 limits assumed): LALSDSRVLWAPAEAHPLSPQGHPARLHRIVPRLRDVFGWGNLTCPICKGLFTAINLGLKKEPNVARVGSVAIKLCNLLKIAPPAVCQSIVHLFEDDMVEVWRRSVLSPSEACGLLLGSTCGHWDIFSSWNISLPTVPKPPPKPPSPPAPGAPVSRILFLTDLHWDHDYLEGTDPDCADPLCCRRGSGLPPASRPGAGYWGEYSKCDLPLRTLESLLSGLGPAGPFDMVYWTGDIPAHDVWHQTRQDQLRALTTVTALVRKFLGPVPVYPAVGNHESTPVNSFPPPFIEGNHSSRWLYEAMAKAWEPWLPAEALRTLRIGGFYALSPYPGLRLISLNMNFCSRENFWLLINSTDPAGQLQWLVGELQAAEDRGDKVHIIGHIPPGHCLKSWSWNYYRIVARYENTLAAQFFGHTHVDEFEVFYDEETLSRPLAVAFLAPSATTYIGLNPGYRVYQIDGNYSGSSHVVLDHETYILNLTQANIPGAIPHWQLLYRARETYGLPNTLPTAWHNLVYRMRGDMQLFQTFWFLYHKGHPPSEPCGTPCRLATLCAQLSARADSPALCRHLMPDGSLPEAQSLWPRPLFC
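Fluorogenic HMU-PC substrate (9 uM final) is turned over by placental ASM in 60 min at 37 C after a 10 min compound preincubation. Reaction ended by alkaline stop (pH 10), with fluorescence read at 386/447 nm.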
The depositor's hits bear a star; ? = inconclusive; / = not tested or not shown. Sampled rows, rich in hits. Any-hit rate of the full collection: about 0.85%. Cut-off read from the data, not from the text of the source, unless noted: active = activity change below about -65%; inconclusive = mostly about -30% to -63%; inactive = weaker than that.

SMILES	Six1-Eya2 blk	Chronic BCR inh	TSHR antag	CtBP-E1A blk	ASM inhibitor
CC(C)CC(=O)NC(c1cccs1)c1ccc2cccnc2c1O (stereo not drawn)	-81.3*	-3.6%	-7.8	-88.5*	2.4%
O=C(COC(=O)/C=C/c1cccc(F)c1)Nc1cccc(S(=O)(=O)NC2=NCCCCC2)c1	-16.9	-1.9%	-0.7	?	-6.1%
COc1ccc(C2C(=O)N(C3CCC(C)CC3)CC(=O)N2CCC2=CCCCC2)cc1OC (stereo not drawn)	/	-20.2%	/	/	/
Cc1conc1NC(c1cccs1)c1ccc2cccnc2c1O (stereo not drawn)	/	?	-2.6	/	/
COc1cc2cc(CNc3ccccc3)c(=O)n(CC(=O)Nc3ccccc3)c2cc1OC	/	-23.2%	/	/	/
COc1cc(/C=N/NC(=O)c2ccoc2C)ccc1O	-5.2	?	-4.8	-6.4	8.7%
[N-]=[N+]=Nc1ccc(C(=O)CSC[C@H](NC(=O)CC[C@H](N)C(=O)O)C(=O)NCC(=O)O)cc1	/	/	-26.5	/	/
Cc1ccccc1C(=O)NCc1ccc2c(c1)CCN2C(=O)c1ccc(F)cc1	/	8.6%	/	/	/
COc1ccc(O)c(/C=N/NC(=O)c2ccc(N3CCCC3=O)cc2)c1	?	10.3%	-15.2	-70.9*	2.2%
O=c1[nH]c(N/N=C/c2ccc(O)cc2)nc2ccccc12	?	?	0.3	-68.4*	250.6%
O=S(=O)(Nc1cccc(-n2cnnn2)c1)c1ccccc1C(F)(F)F	0.5	-1.1%	-136.0*	0.2	-0.8%
Cc1ccc2[nH]c(-c3ccccc3)cc(=O)c2c1	1.7	5.62µM*	11.5	/	0.7%
COCCCNC(=O)CSc1nc2cc3c(cc2c(=O)n1CCCCCC(=O)NCCc1ccc(OC)c(OC)c1)OCO3	/	2.1%	/	/	/
O=C(NCc1ccc(F)cc1)C(=O)NCC(c1ccco1)S(=O)(=O)c1cccs1 (stereo not drawn)	/	2.2%	/	/	/
COc1ccc(CC(=O)Nc2ccc(C(=O)Nc3nccs3)cc2)cc1OC	-81.3*	?	-2.3	-74.4*	-5.8%
COc1cc(C2c3c(oc4ccccc4c3=O)C(=O)N2Cc2ccc(C)cc2)ccc1O (stereo not drawn)	/	-2.0%	/	/	/
COc1cccc(-c2nc(CS(=O)(=O)CC(=O)N3CCCCC3)c(C)o2)c1	-8.1	?	-96.9*	-22.8	-1.9%
CC(=O)N1c2ccc(S(=O)(=O)NCCC(=O)Nc3cccc(Cl)c3)cc2CC1C (stereo not drawn)	-0.2	0.9%	-126.4*	-8.3	-0.9%
COC(=O)c1ccc(/C=C/C(=O)OCC(=O)Nc2sccc2C(N)=O)cc1	?	?	?	-69.4*	11.4%
Cc1ccc(-c2cc(=O)c3ccccc3[nH]2)cc1	8.4	-1.4%	9.2	5.0	3.1%
N#CC1=C(N)N2C(=C(C#N)C1c1ccc(Br)cc1)Nc1ccccc12 (stereo not drawn)	5.5	?	-78.6*	9.6	70.8%
Cc1cccc(C(c2sc3nc(-c4ccco4)nn3c2O)N2CCN(Cc3ccccc3)CC2)c1 (stereo not drawn)	/	0.8%	/	/	/
Cc1ccc(C(=O)N/N=C\C=C\c2ccc(Br)cc2)cn1	1.1	?	1.4	/	-3.1%
NC(=O)CSc1nnc(-c2cccs2)n1Cc1ccco1	-4.2	?	3.3	-1.4	1.3%
COc1cccc(/C=N/NC(=O)c2ccoc2C)c1O	-74.4*	?	-6.3	-91.9*	4.1%
SMILES	Six1-Eya2 blk	Chronic BCR inh	TSHR antag	CtBP-E1A blk	ASM inhibitor
CCc1c(C)c(C#N)c2nc3ccccc3n2c1Cl	/	8.2µM*	-0.2	/	/
Cc1nnc(NC(=O)c2oc3ccccc3c2C)s1	2.0	?	-2.0	-0.9	1.1%
CC(=O)N1CCN(c2ccc(NCc3ccccc3)cc2)CC1	-13.1	5.4%	-8.4	-2.9	4.3%
COc1ccccc1N1CCN(c2ccc(NC(=O)c3ccc(C)cc3)cc2C(=O)O)CC1	/	-2.7%	/	/	/
Cc1ccccc1NC(=S)N(Cc1ccccn1)Cc1ccccc1Cl	-8.0	9.1%	-3.9	-2.7	-4.1%
COc1ccccc1C(=O)COC(=O)c1ccccc1O	0.5	-13.6%	-4.7	11.6	-0.6%
Cc1cc(N(C)N)nc(NC(=O)NS(=O)(=O)c2ccccc2Cl)n1	-74.1*	-0.7%	0.0	-94.0*	2.3%
Nc1nc(-c2ccccn2)nc(N)c1Cc1ccc(Cl)cc1Cl	-80.4*	-0.9%	0.2	-91.1*	-1.6%
Cc1ccn2c(Nc3ccccc3C)c(-c3ccccn3)nc2c1	-82.3*	-4.5%	-14.7	-93.3*	-2.1%
COc1ccccc1N1CCN(c2ncnc3c2cnn3-c2ccc(C)cc2)CC1	/	1.7%	/	/	/
Cc1ccccc1Nc1nc(N)[nH]c(=O)c1N=O	?	/	/	-86.4*	/
Cc1ccc(S(=O)(=O)Nc2cc(C(C(=O)OC(C)C)C(=O)C(F)(F)F)c(O)c3ccccc23)c(C)c1 (stereo not drawn)	-77.4*	?	-10.8	-21.3	-5.3%
O=C(CC(NCc1ccccn1)C(=O)O)Nc1ccccc1Cl (stereo not drawn)	-90.8*	1.9%	2.2	-88.7*	5.1%
CCOC(=O)c1c2c(n(Cc3ccccc3)c1C)C(=O)C(=O)c1ccccc1-2	?	/	/	-79.2*	?
CCOC(=O)c1cc(-c2ccccc2)n(-c2cccc(C(=O)Nc3ccc(OCC)cc3)c2)c1C	/	6.7%	/	/	/
Cc1cccc(CNC(=O)c2sc3ncnc(N(C)C4CCCCC4)c3c2C)c1	/	2.6%	/	/	/
Cc1ccccc1Cc1c(C)nc2nc(SCC(=O)N(C)c3ccccc3)nn2c1C	/	-3.5%	/	/	/
Cc1nnc2sc(SCC(=O)Nc3cccc(Cl)c3)nn2c1=O	?	?	-2.2	-93.1*	1.6%
O=C(NNC(=S)NC1CCCCC1)c1sc2ccccc2c1Cl	-9.5	?	-31.4	-3.0	2.3%
Cc1cccc(-n2c3nc(=O)[nH]c(=O)c-3cc3cc([N+](=O)[O-])ccc32)c1	-14.6	11.6µM*	-1.4	-11.0	21.3%
COc1ccc(-c2nc3scc(CCNS(=O)(=O)c4ccc(F)cc4F)n3n2)cc1OC	/	-13.5%	/	/	/
Cc1ccc(C(=O)COC(=O)CSc2cccc3cccnc23)c(C)c1	0.0	/	/	-76.8*	-4.5%
CCSc1nnc(NC(=O)c2cnccn2)s1	-1.0	-0.4%	16.1	1.0	1.9%
Cc1ccc(C(=O)Nc2nc(-c3ccccn3)cs2)s1	-90.0*	-14.8%	0.1	-90.8*	0.9%
O=C(N/N=C/c1ccccc1O)c1cccc(C(F)(F)F)c1	-78.9*	?	-8.3	-81.4*	9.3%
O=C(NN=C1CCC(=NNC(=O)c2ccccn2)CC1)c1ccccn1	-67.5*	?	1.3	-75.1*	8.7%
O=C1c2cccnc2C(=O)N1Cc1ccc(S(=O)(=O)NCc2ccco2)cc1	-8.4	-10.0%	-5.5	-6.1	-0.6%
